From PubChem BioAssay
The source made the active and inactive calls. Unless noted, the rule behind the calls is not given here.

Legend:
[1] = compounds binding Alexa647 anti-His antibody – biochemical, small-molecule microarray, 635 nm fluorescence, artefact control for SMM control protein annotation, primary screen (AID 1128); conditions: higher = more signal;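 note: score merges feature fluorescence with signal-to-noise for each printed compound spot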
[2] = system: Human papillomavirus type 1a E7 protein (residues 1-88); assay: HPV1a E7 small-molecule binders, primary screen, biochemical, small-molecule microarray, residues 1-88, 635 nm (AID 1129); conditions: small-molecule microarray binding, fluorescence 635 nm; higher = more signal
[3] = target: Focal adhesion kinase 1 (Homo sapiens) (UniProt Q05397); assay: PTK2 protein binding on printed compound slides – biochemical, small-molecule microarray, 635/667 nm fluorescence, BSA, DTT, primary screen (AID 1130); conditions: 635 nm fluorescence, higher = more signal;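 note: composite of spot emission at 667 nm and signal to noise over triplicate slides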
[4] = system: Fibrinogen (Alexa647-labelled); assay: Alexa647-fibrinogen binding to printed small molecules – biochemical, small-molecule microarray, 635/667 nm fluorescence, artefact control for SMM control-protein annotation, profiling panel (AID 1131); conditions: fibrinogen-A647 binding fluorescence, higher = more signal;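 note: z-score merges 667 nm fluorescence with per-spot signal-to-noise over triplicate slides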
[5] = target: Follistatin (Homo sapiens) (UniProt P19883); assay: FST protein binding to printed compounds – biochemical, small-molecule microarray, 635/667 nm fluorescence, primary screen (AID 1132); conditions: 635 nm fluorescence, higher = more signal
[6] = target: Fibroblast growth factor 2 (Homo sapiens) (UniProt P09038); assay: basic fibroblast growth factor binding to printed compounds – biochemical, small-molecule microarray, 635/667 nm fluorescence, primary screen (AID 1133); conditions: FGF2, fluorescence 635/667, higher = more signal
[7] = JC-1 mitochondrial potential readout, lung cancer cells – cell-based, A549, JC-1 fluorescence, basal, 24 h, 100 nL, profiling panel (AID 1138); conditions: higher = more signal;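 note: A549 lung adenocarcinoma cells under basal conditions with no added stimulus; test concentration not given here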
[8] = system: Lefty1; assay: Lefty1 protein binding to printed compounds – biochemical, small-molecule microarray, 635/667 nm fluorescence, primary screen (AID 1139); conditions: fluorescence 635/667, higher = more signal
[9] = system: wheat germ agglutinin (Triticum aestivum), Alexa647-labelled; assay: Alexa647-WGA lectin binding to printed small molecules – biochemical, small-molecule microarray, 635/667 nm fluorescence, artefact control for SMM control-protein annotation, profiling panel (AID 1140); conditions: WGA-A647 binding, 635 nm fluorescence, higher = more signal;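 note: score merges 667 nm feature emission with signal to noise over triplicate slides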
[10] = target: Luciferin 4-monooxygenase (Photinus pyralis) (UniProt P08659); assay: inhibition of purified Photinus pyralis luciferase – biochemical, luminescence, purified enzyme, 2006 set, primary screen (AID 1141); conditions: purified firefly luciferase, SteadyGlo luminescence, 30 min; higher = more signal, called active from +8 up or from −8 down;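 note: cell-free assay with purified firefly luciferase at 100 ng per well in PBS; test concentration not given here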
[11] = system: Wnt5a (protein binding on small-molecule microarray); assay: small molecules binding Wnt5a protein – biophysical, small-molecule microarray, 635/667 nm fluorescence, primary screen (AID 1142); conditions: 635 nm fluorescence, higher = more signal;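 note: fluorescence read at 667 nm with signal to noise per printed feature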
[12] = ATP-based viability of Huh7 replicon cells – cell-based, CellTiter-Glo luminescence, basal, 48 h, cytotoxicity control for HCV replication inhibitor project, primary screen (AID 1143); conditions: higher = more signal, called active from +8 up or from −8 down;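 note: Huh7 hepatoma cells carrying a hepatitis C replication reporter with no stimulus; test concentration not given here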
[13] = Pseudomonas biofilm growth suppression – PAO1 strain, BacTiter-Glo luminescence, LB-PBS, primary screen (AID 1144); conditions: P. aeruginosa PAO1 biofilm, 12 h, higher = more signal
[14] = basal CRE-LacZ reporter activity in PC12 – cell-based, unstimulated, primary screen (AID 1145); conditions: no forskolin, luminescence, 4.5 h, higher = more signal, called active from +8 up or from −8 down
[15] = forskolin-driven CRE-LacZ activity in PC12 – cell-based, CRE-LacZ reporter, forskolin-stimulated, primary screen (AID 1146); conditions: luminescence, 4.5 h, higher = more signal, called active from +8 up or from −8 down;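 note: PC12 cells with 6xCRE LacZ reporter stimulated by forskolin 10 µM; beta-galactosidase reporter signal reflecting CREB driven transcription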
[16] = target: Streptavidin (Streptomyces avidinii) (UniProt P22629); assay: compounds binding control protein streptavidin – biophysical, small-molecule microarray, 635/667 nm fluorescence, artefact control for SMM compound annotation, primary screen (AID 1147); conditions: higher = more signal;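 note: signal reflects streptavidin binding to arrayed compounds as a control protein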
[17] = probe aInhba binding on compound microarray – biochemical, small-molecule microarray, 635/667 nm fluorescence, primary screen (AID 1148); conditions: higher = more signal;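 note: score merges 667nm spot fluorescence with signal-to-noise for antibody binding to printed compounds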
[18] = target: Torsin-1A (Homo sapiens) (UniProt O14656); assay: TOR1A wild-type binding on microarray – cell lysate, small-molecule microarray, lysate, 635/667 nm, primary screen (AID 1149); conditions: COS7 hTOR1A-WT lysate, 635 nm fluorescence, higher = more signal
[19] = target: Torsin-1A (Homo sapiens) (UniProt O14656); assay: torsin A mutant lysate binding on microarrays – cell lysate, small-molecule microarray, COS7 lysate, 635/667 nm fluorescence, primary screen (AID 1150); conditions: COS7 hTOR1A mutant lysate, 635 nm fluorescence, higher = more signal;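 note: score pools 667 nm emission and signal to noise measuring lysate protein binding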
[20] = system: Sonic hedgehog protein (Shh); assay: Sonic hedgehog microarray binding compounds – biochemical, small-molecule microarray, 635/667 nm fluorescence, primary screen (AID 1151); conditions: 635 nm fluorescence, higher = more signal;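 note: Shh protein binding to compounds spotted on small-molecule microarray slides; score combines spot fluorescence intensity with signal-to-noise across triplicate slides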

Streptavidin (Streptomyces avidinii), sequence (P22629 whole entry, looked up): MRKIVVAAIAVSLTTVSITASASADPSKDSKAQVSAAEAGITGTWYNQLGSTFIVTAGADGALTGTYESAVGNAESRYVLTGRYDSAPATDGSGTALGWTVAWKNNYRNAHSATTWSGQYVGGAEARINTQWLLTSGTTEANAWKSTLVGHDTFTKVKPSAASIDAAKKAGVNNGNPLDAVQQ
Focal adhesion kinase 1 (Homo sapiens), sequence (Q05397 whole entry, looked up): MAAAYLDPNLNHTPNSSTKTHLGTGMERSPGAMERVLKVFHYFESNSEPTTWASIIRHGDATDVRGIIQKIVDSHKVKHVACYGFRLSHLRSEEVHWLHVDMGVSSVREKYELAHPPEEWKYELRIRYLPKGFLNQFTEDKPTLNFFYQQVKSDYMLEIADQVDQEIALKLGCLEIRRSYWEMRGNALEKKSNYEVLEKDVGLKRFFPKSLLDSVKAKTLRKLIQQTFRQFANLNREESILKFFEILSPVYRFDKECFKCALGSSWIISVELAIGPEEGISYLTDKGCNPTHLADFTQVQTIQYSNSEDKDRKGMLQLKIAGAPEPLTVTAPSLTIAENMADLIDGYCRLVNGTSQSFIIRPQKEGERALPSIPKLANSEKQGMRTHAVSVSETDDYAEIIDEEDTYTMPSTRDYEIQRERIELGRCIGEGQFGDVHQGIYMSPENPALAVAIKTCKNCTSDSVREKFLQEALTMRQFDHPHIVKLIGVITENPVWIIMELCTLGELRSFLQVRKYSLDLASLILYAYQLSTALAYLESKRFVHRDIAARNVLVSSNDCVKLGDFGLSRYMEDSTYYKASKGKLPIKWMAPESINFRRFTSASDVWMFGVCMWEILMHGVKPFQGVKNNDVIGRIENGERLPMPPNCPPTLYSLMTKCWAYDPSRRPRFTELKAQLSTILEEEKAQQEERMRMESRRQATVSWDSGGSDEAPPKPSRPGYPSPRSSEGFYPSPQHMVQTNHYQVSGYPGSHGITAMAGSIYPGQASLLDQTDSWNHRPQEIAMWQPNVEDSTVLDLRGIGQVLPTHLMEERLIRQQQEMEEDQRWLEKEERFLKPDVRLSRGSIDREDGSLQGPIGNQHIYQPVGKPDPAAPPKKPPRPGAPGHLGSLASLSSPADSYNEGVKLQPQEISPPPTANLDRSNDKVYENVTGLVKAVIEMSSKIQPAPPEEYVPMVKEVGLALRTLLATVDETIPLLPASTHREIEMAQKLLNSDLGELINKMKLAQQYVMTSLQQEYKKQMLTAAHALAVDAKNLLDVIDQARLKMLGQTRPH
Luciferin 4-monooxygenase (Photinus pyralis), sequence (P08659 whole entry, looked up): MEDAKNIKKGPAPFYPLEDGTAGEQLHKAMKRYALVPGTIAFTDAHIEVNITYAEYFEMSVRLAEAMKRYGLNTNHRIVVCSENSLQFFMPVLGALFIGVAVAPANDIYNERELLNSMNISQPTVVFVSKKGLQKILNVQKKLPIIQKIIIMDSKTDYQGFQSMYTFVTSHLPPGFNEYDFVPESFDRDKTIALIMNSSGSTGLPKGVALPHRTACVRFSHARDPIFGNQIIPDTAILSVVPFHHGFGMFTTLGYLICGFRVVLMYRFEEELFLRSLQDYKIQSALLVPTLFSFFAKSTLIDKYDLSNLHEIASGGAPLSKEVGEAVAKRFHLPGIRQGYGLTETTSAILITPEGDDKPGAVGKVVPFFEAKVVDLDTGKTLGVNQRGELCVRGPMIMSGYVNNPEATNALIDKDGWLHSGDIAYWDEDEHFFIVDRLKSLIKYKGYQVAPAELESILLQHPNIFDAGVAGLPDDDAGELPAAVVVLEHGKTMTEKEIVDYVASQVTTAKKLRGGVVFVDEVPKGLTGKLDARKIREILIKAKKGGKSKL
Torsin-1A (Homo sapiens), sequence (O14656 whole entry, looked up): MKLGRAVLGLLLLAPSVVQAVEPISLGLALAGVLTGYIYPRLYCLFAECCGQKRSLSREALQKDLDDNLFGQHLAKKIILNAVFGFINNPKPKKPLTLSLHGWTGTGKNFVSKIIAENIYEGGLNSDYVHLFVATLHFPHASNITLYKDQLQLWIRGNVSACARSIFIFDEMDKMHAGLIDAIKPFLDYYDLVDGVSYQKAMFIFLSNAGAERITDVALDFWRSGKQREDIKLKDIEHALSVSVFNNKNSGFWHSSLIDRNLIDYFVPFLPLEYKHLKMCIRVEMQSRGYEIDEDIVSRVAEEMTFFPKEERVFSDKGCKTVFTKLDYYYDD
Fibroblast growth factor 2 (Homo sapiens), sequence (P09038 whole entry, looked up): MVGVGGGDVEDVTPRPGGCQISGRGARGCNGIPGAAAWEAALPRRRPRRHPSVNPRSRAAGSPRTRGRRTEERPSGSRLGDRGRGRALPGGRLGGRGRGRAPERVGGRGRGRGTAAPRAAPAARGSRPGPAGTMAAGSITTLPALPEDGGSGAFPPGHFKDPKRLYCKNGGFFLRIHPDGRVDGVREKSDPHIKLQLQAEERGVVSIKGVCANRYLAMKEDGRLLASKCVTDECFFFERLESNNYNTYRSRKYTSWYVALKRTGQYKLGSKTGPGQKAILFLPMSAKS
Follistatin (Homo sapiens), sequence (P19883 whole entry, looked up): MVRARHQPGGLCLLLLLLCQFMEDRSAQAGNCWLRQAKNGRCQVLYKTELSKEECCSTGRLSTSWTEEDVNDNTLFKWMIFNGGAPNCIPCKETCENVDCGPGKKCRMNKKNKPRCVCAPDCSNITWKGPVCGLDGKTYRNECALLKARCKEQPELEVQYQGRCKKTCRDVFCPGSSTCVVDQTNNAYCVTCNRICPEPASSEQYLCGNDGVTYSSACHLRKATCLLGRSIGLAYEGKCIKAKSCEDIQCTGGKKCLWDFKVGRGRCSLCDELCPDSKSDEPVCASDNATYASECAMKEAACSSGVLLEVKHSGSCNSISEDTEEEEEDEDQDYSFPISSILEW

| SMILES | composite z-score [1] | composite z-score [2] | composite z-score [3] | composite z-score [4] | composite z-score [5] | composite z-score [6] | z-score [7] | composite z-score [8] | composite z-score [9] | z-score [10] | composite z-score [11] | z-score [12] | z-score [13] | z-score [14] | z-score [15] | composite z-score [16] | composite z-score [17] | composite z-score [18] | composite z-score [19] | composite z-score [20] |
| --- | --- | --- | --- | --- | --- | --- | --- | --- | --- | --- | --- | --- | --- | --- | --- | --- | --- | --- | --- | --- |
| COCC(=C=CC[C@H](O)c1cccc(OCCO)c1)C[C@H](O)c1ccccn1 | 0.344 | 0.273 | -0.296 | 0.521 | 1.37 | 0.89 | 1.07 | 1.37 | 0.613 | -0.266 (inactive) | 0.467 | -0.0843 (inactive) | -0.368 (inactive) | 1.34 (inactive) | -0.527 (inactive) | -0.368 | 0.0497 | -0.733 | -0.526 | 1.59 |
| COCCCNC(=O)[C@@H]1c2ccccc2C(=O)N(Cc2ccccc2C(F)(F)F)[C@H]1c1ccc(CO)cc1 | -0.175 | 0.569 | 0.278 | -0.873 | -0.211 | -0.372 | 2.81 | -0.295 | -0.488 | -1.26 (inactive) | 0.143 | 0.442 (inactive) | 0.309 (inactive) | -0.385 (inactive) | -1.45 (inactive) | -0.194 | 0.0536 | 0.285 | 0.331 | 0.23 |
| C=C[C@H](COC(C)=O)NS(=O)(=O)c1ccc(Br)cc1 | 0.207 | -0.575 | -0.0533 | 0.382 | 1.27 | -0.0651 | 0.695 | 0.17 | 0.146 | -0.503 (inactive) | -0.0966 | 0.0651 (inactive) | -0.0168 (inactive) | 0.26 (inactive) | 0.678 (inactive) | 1.16 | -0.0762 | 0.119 | -0.214 | 0.382 |
| COc1ccc([Si](C)(C)[C@H]2[C@H](CCn3cc(CCO)nn3)O[C@@]3(C(=O)N(Cc4ccc(N5C(=O)c6cccc7cccc5c67)cc4)c4ccccc43)[C@@H]2C)cc1 | 1.12 | 1.2 | 0.379 | 0.431 | 1.23 | 0.949 | -0.932 | 1.31 | 0.578 | 0.303 (inactive) | 0.426 | -7.91 (inactive) | -0.152 (inactive) | 1.12 (inactive) | -0.213 (inactive) | 0.798 | -0.0933 | 0.316 | 0.238 | 2.08 |
